# Reference: article PMC7862700, “An all-to-all approach to the identification of sequence-specific readers for epigenetic DNA modifications on cytosine”
# How the values were obtained:
# Test in all cases: DAPPL (digital affinity profiling via proximity ligation, sequencing); 10 mM Tris-HCl pH 7.5, 50 mM NaCl, 1 mM DTT, 4% glycerol, room temperature, 30 min; GST-TFs on glutathione beads, 16-mer random dsDNA library, 0.1% formaldehyde crosslink after washing; high values mean tight binding
# Details in all cases: protein: recombinant; tags: N-terminal GST; dsDNA, one strand shown
# [1] = molecular target: T1, ELK1 (Homo sapiens, UniProt P19419 1-428)
# T1 sequence: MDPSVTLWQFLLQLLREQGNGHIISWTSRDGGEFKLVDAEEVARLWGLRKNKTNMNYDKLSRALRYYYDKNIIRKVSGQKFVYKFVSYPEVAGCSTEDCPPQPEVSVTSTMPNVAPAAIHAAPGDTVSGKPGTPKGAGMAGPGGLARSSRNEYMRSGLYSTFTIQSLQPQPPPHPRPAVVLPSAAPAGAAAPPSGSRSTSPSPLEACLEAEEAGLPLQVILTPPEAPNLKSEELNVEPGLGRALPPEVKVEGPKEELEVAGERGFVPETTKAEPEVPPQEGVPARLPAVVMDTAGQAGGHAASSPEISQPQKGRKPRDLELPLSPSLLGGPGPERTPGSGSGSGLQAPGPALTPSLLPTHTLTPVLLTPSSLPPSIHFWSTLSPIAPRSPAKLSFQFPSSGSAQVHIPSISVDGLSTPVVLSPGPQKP
# Method in brief: (§1)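 Binding signal is each hexamer's read frequency for a factor divided by its frequency in the tag-only sample. The factors were GST-fused human transcription factors from yeast, captured on glutathione beads, DNA-barcoded and pooled with that sample. Pools were incubated with 200 nmole of a random double-stranded 16-mer DNA library in Tris/NaCl/DTT/glycerol buffer at room temperature for 30 min, then washed, crosslinked with 0.1% formaldehyde, proximity-ligated with BsaI/T4 ligase (1 h, 37 °C), PCR-amplified and sequenced on an Illumina NextSeq500.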
# [2] = molecular target: ELF1 (Homo sapiens, UniProt P32519 1-619)
# Method in brief: as §1
# [3] = molecular target: T2, EHF (Homo sapiens, UniProt Q9NZC4 1-300)
# T2 sequence: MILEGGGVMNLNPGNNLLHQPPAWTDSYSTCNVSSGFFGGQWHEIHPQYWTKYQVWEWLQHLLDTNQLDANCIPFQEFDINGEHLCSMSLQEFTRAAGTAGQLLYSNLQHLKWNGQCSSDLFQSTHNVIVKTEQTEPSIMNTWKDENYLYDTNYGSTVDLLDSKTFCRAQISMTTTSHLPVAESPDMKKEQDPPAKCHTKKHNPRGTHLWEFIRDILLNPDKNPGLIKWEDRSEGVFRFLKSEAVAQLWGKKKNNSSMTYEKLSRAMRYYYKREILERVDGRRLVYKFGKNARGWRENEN
# Method in brief: as §1
# [4] = molecular target: SPI1 (Homo sapiens, UniProt P17947 1-270)
# Method in brief: as §1
# [5] = molecular target: SPIB (Homo sapiens, UniProt Q01892 1-262)
# Method in brief: as §1
# [6] = molecular target: ETV5 (Homo sapiens, UniProt P41161 1-510)
# Method in brief: as §1
# [7] = molecular target: ELF4 (Homo sapiens, UniProt Q99607 1-663)
# Method in brief: as §1
# [8] = molecular target: T3, ELK4 (Homo sapiens, UniProt P28324-2 1-405)
# T3 sequence: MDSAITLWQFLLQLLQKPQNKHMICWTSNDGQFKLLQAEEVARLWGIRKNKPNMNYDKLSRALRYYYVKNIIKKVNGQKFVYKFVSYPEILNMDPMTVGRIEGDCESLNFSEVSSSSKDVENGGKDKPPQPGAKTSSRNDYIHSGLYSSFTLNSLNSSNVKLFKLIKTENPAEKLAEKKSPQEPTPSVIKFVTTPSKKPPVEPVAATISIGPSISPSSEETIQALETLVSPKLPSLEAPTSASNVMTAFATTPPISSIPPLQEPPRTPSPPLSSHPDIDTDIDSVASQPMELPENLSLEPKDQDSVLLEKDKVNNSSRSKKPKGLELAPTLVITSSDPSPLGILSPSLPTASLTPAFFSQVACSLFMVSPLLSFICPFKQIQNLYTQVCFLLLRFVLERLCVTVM
# Method in brief: as §1
# [9] = molecular target: T4, ELF3 (Homo sapiens, UniProt P78545 1-371)
# T4 sequence: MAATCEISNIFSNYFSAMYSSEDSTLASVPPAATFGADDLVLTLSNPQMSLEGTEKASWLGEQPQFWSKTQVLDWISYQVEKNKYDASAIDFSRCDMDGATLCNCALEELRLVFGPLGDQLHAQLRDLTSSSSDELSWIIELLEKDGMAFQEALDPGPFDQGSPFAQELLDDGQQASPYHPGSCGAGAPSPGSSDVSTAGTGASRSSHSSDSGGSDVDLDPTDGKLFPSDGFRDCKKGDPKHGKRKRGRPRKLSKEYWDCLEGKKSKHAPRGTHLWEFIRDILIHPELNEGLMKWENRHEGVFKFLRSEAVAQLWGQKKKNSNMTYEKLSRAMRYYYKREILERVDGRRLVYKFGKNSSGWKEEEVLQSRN
# Method in brief: as §1
# [10] = molecular target: ETV1 (Homo sapiens, UniProt P50549 1-477)
# Method in brief: as §1
# [11] = molecular target: T5, ERF (Homo sapiens, UniProt P50548 1-548)
# T5 sequence: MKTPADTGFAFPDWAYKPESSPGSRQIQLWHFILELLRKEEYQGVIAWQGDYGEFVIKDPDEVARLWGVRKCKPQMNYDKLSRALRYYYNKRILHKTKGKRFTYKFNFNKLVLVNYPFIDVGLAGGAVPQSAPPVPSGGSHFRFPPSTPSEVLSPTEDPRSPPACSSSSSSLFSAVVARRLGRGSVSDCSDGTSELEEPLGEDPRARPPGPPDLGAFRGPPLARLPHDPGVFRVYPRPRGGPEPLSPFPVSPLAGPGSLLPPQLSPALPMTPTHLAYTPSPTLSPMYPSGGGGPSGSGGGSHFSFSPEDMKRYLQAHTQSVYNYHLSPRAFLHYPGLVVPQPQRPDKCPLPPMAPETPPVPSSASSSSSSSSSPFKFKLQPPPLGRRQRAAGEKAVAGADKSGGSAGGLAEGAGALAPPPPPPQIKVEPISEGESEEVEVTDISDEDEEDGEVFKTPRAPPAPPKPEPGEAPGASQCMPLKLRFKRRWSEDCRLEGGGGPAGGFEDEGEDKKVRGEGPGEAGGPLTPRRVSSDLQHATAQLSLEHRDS
# Method in brief: as §1
# [12] = molecular target: T6, ETV3L (Homo sapiens, UniProt Q6ZN32 1-361)
# T6 sequence: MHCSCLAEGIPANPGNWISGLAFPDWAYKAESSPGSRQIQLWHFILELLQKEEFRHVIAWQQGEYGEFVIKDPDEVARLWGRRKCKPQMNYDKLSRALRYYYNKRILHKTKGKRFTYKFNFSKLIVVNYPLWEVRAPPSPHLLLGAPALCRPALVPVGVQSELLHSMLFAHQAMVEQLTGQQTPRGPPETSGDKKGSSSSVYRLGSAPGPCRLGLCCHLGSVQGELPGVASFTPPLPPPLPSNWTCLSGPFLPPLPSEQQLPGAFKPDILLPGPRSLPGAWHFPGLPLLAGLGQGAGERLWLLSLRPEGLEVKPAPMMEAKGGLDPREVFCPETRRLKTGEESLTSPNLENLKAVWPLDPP
# Method in brief: as §1
# [13] = molecular target: T7, ETS2 (Homo sapiens, UniProt P15036 1-469)
# T7 sequence: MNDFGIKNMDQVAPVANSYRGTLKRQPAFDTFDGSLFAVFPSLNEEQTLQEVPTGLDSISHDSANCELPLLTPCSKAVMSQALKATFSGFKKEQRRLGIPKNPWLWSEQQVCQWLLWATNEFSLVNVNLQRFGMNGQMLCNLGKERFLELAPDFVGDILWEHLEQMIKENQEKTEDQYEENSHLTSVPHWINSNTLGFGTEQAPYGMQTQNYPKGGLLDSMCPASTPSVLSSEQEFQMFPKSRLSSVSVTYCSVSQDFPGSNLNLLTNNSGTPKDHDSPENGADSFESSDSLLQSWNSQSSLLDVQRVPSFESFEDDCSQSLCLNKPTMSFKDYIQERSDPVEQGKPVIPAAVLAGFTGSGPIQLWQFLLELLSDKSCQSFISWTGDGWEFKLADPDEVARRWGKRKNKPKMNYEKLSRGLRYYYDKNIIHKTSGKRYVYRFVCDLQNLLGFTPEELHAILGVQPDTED
# Method in brief: as §1
# [14] = molecular target: T8, SPDEF (Homo sapiens, UniProt O95238 1-335)
# T8 sequence: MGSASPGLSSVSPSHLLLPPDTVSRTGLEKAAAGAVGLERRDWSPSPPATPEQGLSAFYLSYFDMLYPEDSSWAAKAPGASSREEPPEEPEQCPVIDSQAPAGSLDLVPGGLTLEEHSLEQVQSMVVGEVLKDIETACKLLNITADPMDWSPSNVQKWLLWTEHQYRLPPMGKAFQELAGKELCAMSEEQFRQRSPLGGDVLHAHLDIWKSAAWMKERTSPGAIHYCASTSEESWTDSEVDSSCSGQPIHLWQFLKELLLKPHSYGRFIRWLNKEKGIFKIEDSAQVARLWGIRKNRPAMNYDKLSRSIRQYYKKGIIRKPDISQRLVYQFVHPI
# Method in brief: as §1
# [15] = molecular target: T9, ETV7 (Homo sapiens, UniProt Q9Y603 1-341)
# T9 sequence: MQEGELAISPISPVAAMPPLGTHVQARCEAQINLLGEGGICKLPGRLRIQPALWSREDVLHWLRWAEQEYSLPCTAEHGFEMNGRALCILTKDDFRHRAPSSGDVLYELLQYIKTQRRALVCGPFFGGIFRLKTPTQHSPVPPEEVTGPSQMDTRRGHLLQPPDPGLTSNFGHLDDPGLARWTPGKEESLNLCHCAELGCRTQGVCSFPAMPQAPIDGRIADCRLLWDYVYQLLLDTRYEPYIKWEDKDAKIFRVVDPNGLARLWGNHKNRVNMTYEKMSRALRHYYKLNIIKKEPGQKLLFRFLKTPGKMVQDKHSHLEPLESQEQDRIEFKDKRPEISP
# Method in brief: as §1
# [16] = molecular target: ETV6 (Homo sapiens, UniProt P41212 1-452)
# Method in brief: as §1
# ETV1, sequence (P50549 whole entry): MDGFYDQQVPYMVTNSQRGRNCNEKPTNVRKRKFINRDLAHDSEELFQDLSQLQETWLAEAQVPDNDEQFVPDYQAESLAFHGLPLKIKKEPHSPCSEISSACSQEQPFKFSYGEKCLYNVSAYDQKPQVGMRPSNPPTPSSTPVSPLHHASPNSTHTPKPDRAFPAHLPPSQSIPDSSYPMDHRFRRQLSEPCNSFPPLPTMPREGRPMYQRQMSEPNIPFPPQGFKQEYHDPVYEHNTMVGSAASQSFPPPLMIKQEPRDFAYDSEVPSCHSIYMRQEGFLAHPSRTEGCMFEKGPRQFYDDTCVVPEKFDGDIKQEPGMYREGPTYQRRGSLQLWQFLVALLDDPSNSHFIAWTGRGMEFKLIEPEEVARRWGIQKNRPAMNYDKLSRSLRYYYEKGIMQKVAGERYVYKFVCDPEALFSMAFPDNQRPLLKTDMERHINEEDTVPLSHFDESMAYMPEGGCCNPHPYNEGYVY
# SPIB, sequence (Q01892 whole entry): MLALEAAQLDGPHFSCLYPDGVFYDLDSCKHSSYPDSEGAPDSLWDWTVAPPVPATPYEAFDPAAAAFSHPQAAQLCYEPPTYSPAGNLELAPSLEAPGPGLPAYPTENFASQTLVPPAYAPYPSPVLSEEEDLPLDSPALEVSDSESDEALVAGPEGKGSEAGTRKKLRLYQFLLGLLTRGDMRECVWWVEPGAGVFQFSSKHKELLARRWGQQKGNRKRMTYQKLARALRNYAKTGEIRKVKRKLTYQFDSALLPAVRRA
# ETV5, sequence (P41161 whole entry): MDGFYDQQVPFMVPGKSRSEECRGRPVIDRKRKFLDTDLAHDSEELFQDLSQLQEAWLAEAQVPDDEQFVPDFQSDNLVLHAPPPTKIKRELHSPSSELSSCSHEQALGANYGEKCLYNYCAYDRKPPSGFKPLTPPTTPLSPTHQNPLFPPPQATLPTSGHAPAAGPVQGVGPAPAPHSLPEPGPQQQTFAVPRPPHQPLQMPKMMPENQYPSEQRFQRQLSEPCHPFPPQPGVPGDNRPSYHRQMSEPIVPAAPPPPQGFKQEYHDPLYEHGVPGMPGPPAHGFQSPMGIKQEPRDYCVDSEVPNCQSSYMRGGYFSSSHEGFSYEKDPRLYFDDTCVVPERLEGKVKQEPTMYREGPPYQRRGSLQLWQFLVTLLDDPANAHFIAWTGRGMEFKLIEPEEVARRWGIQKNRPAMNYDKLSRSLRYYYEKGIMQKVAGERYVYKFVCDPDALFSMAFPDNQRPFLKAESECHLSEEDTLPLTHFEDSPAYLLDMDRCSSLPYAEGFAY
# ETV6, sequence (P41212 whole entry): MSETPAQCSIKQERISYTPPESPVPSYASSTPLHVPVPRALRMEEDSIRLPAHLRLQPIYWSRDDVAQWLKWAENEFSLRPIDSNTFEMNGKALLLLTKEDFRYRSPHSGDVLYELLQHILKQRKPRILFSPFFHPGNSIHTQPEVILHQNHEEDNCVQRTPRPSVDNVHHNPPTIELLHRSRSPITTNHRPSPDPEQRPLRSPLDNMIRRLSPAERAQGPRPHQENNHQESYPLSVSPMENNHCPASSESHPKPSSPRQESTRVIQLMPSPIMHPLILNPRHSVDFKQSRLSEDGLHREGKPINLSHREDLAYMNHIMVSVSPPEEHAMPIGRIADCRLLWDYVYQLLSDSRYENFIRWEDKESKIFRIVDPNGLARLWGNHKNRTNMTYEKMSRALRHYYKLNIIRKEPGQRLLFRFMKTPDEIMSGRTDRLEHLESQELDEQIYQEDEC
# ELF4, sequence (Q99607 whole entry): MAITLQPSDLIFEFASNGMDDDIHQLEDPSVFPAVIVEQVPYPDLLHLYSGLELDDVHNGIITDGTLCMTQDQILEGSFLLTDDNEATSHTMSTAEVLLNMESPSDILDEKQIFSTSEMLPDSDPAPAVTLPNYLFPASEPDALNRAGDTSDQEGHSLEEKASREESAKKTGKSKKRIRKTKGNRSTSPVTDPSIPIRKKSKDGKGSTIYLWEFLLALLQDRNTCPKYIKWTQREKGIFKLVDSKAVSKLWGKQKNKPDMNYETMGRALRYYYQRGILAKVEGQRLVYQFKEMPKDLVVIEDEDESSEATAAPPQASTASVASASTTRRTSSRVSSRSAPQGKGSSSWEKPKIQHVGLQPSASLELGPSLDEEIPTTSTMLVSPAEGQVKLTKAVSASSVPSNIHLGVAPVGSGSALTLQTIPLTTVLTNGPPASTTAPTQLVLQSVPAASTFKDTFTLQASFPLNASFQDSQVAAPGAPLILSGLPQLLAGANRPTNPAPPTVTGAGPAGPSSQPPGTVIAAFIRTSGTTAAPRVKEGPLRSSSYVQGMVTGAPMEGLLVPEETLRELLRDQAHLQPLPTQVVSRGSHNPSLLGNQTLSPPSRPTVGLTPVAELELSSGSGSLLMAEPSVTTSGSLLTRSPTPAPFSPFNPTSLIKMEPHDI
# ELF1, sequence (P32519 whole entry): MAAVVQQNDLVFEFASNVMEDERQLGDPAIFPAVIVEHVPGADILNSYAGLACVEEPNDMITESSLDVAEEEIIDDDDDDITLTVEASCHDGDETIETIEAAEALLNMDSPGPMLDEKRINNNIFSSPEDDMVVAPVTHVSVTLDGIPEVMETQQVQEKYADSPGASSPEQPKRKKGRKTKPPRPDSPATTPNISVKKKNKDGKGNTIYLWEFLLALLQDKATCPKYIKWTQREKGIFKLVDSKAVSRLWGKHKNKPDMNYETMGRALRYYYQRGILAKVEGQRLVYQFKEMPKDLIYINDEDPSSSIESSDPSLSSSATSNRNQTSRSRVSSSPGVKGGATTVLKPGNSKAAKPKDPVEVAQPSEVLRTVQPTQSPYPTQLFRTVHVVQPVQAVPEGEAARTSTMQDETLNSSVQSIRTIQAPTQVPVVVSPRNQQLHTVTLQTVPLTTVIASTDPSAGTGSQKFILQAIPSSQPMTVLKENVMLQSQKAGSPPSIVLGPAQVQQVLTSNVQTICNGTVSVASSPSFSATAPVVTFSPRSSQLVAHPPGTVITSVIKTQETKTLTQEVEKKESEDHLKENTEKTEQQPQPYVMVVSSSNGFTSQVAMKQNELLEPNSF
sequence,measurement,setting,value
GTCTAT,binding signal,[1],"1.04 fold enrichment (6-mer frequency, TF over GST control)"
same,binding signal,[2],"1.08 fold enrichment (6-mer frequency, TF over GST control)"
same,binding signal,[3],"1.1 fold enrichment (6-mer frequency, TF over GST control)"
same,binding signal,[4],"1.03 fold enrichment (6-mer frequency, TF over GST control)"
same,binding signal,[5],"1.01 fold enrichment (6-mer frequency, TF over GST control)"
same,binding signal,[6],"1.07 fold enrichment (6-mer frequency, TF over GST control)"
same,binding signal,[7],"1.11 fold enrichment (6-mer frequency, TF over GST control)"
same,binding signal,[8],"1 fold enrichment (6-mer frequency, TF over GST control)"
same,binding signal,[9],"1.12 fold enrichment (6-mer frequency, TF over GST control)"
same,binding signal,[10],"1.04 fold enrichment (6-mer frequency, TF over GST control)"
same,binding signal,[11],"1.14 fold enrichment (6-mer frequency, TF over GST control)"
same,binding signal,[12],"1.05 fold enrichment (6-mer frequency, TF over GST control)"
same,binding signal,[13],"1.01 fold enrichment (6-mer frequency, TF over GST control)"
same,binding signal,[14],"1.08 fold enrichment (6-mer frequency, TF over GST control)"
same,binding signal,[15],"1.07 fold enrichment (6-mer frequency, TF over GST control)"
same,binding signal,[16],"1.03 fold enrichment (6-mer frequency, TF over GST control)"
